Assay results from PubChem BioAssay AID1159580 (chemical genetic matrix, 2015).
About 2,000 (36%) of roughly 5,500 compounds were called active. Another 18% or so got no clear call; they are omitted. Rule as the data show it: active = normalized growth mostly below about 0.91 (no sharp cut-off); inconclusive = no clear call, values can overlap the other calls; inactive = mostly above about 0.92. Some of the results follow.

Test: chemical genetic growth profiling, strain panel (AID 1159580);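 also: tested at 20 µM; growth read once vehicle control cultures reached saturation at 30 °C; 1 = growth at the plate median or of vehicle wells; lower values mean less growth of the strain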
Settings: growth OD

Measured: normalized growth

CC(=O)Oc1ccc(C(c2ccc(OC(C)=O)cc2)c2ccccn2)cc1
inactive: S. cerevisiae deletion strains, locus YJR075W, strain HOC1, hits give low values 0.978 | S. cerevisiae deletion strains, locus YKL009W, strain mrt4, hits give low values 0.985 | S. cerevisiae deletion strains, locus YKL068W, hits give low values 1 | S. cerevisiae deletion strains, locus YKL085W, strain MDH1 (second series), hits give low values 0.986 | S. cerevisiae deletion strains, locus YKL085W, strain MDH1, hits give low values 0.986 | S. cerevisiae deletion strains, locus YKL160W, strain elf1, hits give low values 1.03 | S. cerevisiae deletion strains, locus YKL190W, strain CNB1, hits give low values 0.989 | S. cerevisiae deletion strains, locus YKR001C, strain vps1, hits give low values 0.984 | S. cerevisiae deletion strains, locus YKR026C, strain gcn3, hits give low values 1.01 | S. cerevisiae deletion strains, locus YKR091W, strain srl3, hits give low values 1.02 | S. cerevisiae deletion strains, locus YLL001W, strain dnm1, hits give low values 1.01 | S. cerevisiae deletion strains, locus YLL026W, hits give low values 1.02 | S. cerevisiae deletion strains, locus YLL041C, strain sdh2, hits give low values 1.03 | S. cerevisiae deletion strains, locus YLR027C, strain aat2, hits give low values 1.02 | S. cerevisiae deletion strains, locus YLR039C, strain RIC1, hits give low values 0.986 | S. cerevisiae deletion strains, locus YLR058C, strain SHM2, hits give low values 0.984 | S. cerevisiae deletion strains, locus YLR102C, strain apc9, hits give low values 0.995 | S. cerevisiae deletion strains, locus YLR113W, strain HOG1, hits give low values 0.953 | S. cerevisiae deletion strains, locus YLR221C, strain rsa3, hits give low values 1.02 | S. cerevisiae deletion strains, locus YLR258W, strain gsy2, hits give low values 1.03 | S. cerevisiae deletion strains, locus YLR262C, strain YPT6 (second series), hits give low values 1.01 | S. cerevisiae deletion strains, locus YLR262C, strain YPT6, hits give low values 0.969 | S. cerevisiae deletion strains, locus YLR268W, strain sec22, hits give low values 0.992 | S. cerevisiae deletion strains, locus YLR320W, strain mms22, hits give low values 1 | S. cerevisiae deletion strains, locus YLR330W, strain CHS5, hits give low values 0.988 | S. cerevisiae deletion strains, locus YLR342W, strain FKS1 (second series), hits give low values 1.02 | S. cerevisiae deletion strains, locus YLR342W, strain FKS1, hits give low values 1.01 | S. cerevisiae deletion strains, locus YLR357W, strain rsc2, hits give low values 1.08 | S. cerevisiae deletion strains, locus YLR370C, strain arc18, hits give low values 1.03 | S. cerevisiae deletion strains, locus YLR371W, strain rom2, hits give low values 0.983 | S. cerevisiae deletion strains, locus YLR384C, strain iki3, hits give low values 1.02 | S. cerevisiae deletion strains, locus YLR418C, strain cdc73, hits give low values 0.999 | S. cerevisiae deletion strains, locus YML016C, strain PPZ1, hits give low values 0.981 | S. cerevisiae deletion strains, locus YML032C, strain rad52, hits give low values 0.998 | S. cerevisiae deletion strains, locus YML120C, strain ndi1, hits give low values 1 | S. cerevisiae deletion strains, locus YML124C, strain tub3, hits give low values 0.992 | S. cerevisiae deletion strains, locus YMR058W, strain fet3, hits give low values 1.01 | S. cerevisiae deletion strains, locus YMR078C, strain ctf18, hits give low values 0.985 | S. cerevisiae deletion strains, locus YMR125W, strain sto1, hits give low values 1.02 | S. cerevisiae deletion strains, locus YMR129W, hits give low values 1.02 | S. cerevisiae deletion strains, locus YMR205C, strain PFK2, hits give low values 0.985 | S. cerevisiae deletion strains, locus YMR223W, strain ubp8, hits give low values 0.987 | S. cerevisiae deletion strains, locus YMR231W, strain pep5, hits give low values 1.02 | S. cerevisiae deletion strains, locus YMR263W, strain SAP30, hits give low values 0.963 | S. cerevisiae deletion strains, locus YMR307W, strain GAS1, hits give low values 0.934 | S. cerevisiae deletion strains, locus YNL067W, strain RPL9B, hits give low values 0.965 | S. cerevisiae deletion strains, locus YNL071W, strain lat1, hits give low values 1.01 | S. cerevisiae deletion strains, locus YNL183C, strain NPR1, hits give low values 0.928 | S. cerevisiae deletion strains, locus YNL209W, strain ssb2, hits give low values 1 | S. cerevisiae deletion strains, locus YNL233W, strain BNI4, hits give low values 0.971 | S. cerevisiae deletion strains, locus YNL248C, strain rpa49, hits give low values 1.03 | S. cerevisiae deletion strains, locus YNL250W, strain rad50, hits give low values 0.98 | S. cerevisiae deletion strains, locus YNL271C, strain bni1, hits give low values 0.985 | S. cerevisiae deletion strains, locus YNL298W, strain CLA4, hits give low values 0.989 | S. cerevisiae deletion strains, locus YNL307C, strain MCK1, hits give low values 0.989 | S. cerevisiae deletion strains, locus YNL322C, strain KRE1 (second series), hits give low values 1.01 | S. cerevisiae deletion strains, locus YNL322C, strain KRE1, hits give low values 1 | S. cerevisiae deletion strains, locus YNR049C, strain mso1, hits give low values 1.01 | S. cerevisiae deletion strains, locus YNR052C, strain pop2, hits give low values 0.997 | S. cerevisiae deletion strains, locus YOL012C, strain htz1 1.18 | S. cerevisiae deletion strains, locus YOL147C, strain pex11, hits give low values 0.979 | S. cerevisiae deletion strains, locus YOR001W, strain rrp6, hits give low values 0.973 | S. cerevisiae deletion strains, locus YOR061W, strain CKA2, hits give low values 0.995 | S. cerevisiae deletion strains, locus YOR069W, strain VPS5, hits give low values 0.989 | S. cerevisiae deletion strains, locus YOR070C, strain gyp1, hits give low values 1 | S. cerevisiae deletion strains, locus YOR080W, strain dia2, hits give low values 1.02 | S. cerevisiae deletion strains, locus YOR083W, strain WHI5, hits give low values 1.02 | S. cerevisiae deletion strains, locus YOR106W, strain vam3, hits give low values 1.05 | S. cerevisiae deletion strains, locus YOR136W, strain idh2, hits give low values 0.975 | S. cerevisiae deletion strains, locus YOR144C, strain elg1, hits give low values 0.984 | S. cerevisiae deletion strains, locus YOR184W, strain ser1, hits give low values 1.01 | S. cerevisiae deletion strains, locus YOR231W, strain MKK1, hits give low values 0.974 | S. cerevisiae deletion strains, locus YOR265W, strain rbl2, hits give low values 1 | S. cerevisiae deletion strains, locus YOR270C, strain vph1, hits give low values 1.02 | S. cerevisiae deletion strains, locus YOR290C, strain snf2, hits give low values 1.04 | S. cerevisiae deletion strains, locus YOR316C, strain cot1, hits give low values 0.984 | S. cerevisiae deletion strains, locus YPL051W, strain arl3, hits give low values 1.01 | S. cerevisiae deletion strains, locus YPL078C, strain atp4, hits give low values 1.01 | S. cerevisiae deletion strains, locus YPL106C, strain sse1, hits give low values 1.03 | S. cerevisiae deletion strains, locus YPL240C, strain hsp82, hits give low values 1.02 | S. cerevisiae deletion strains, locus YPL241C, strain CIN2, hits give low values 0.996 | S. cerevisiae deletion strains, locus YPL256C, strain CLN2, hits give low values 1 | S. cerevisiae deletion strains, locus YPR119W, strain clb2, hits give low values 0.996 | S. cerevisiae deletion strains, locus YPR141C, strain kar3, hits give low values 0.974 | S. cerevisiae deletion strains, locus YPR163C, strain tif3, hits give low values 0.996 | S. cerevisiae deletion strains, locus YPR167C, strain met16, hits give low values 0.989 | S. cerevisiae deletion strains, strain wtn01, hits give low values 1.01 | S. cerevisiae strains, strain wild type, hits give low values 1
